# Test results as given in PubChem BioAssay (NCATS).
# Unmarked numbers belong to inactive results. Results filed as inconclusive are left out. A call without a number means that no potency is given here. Activity calls are given as the source filed them. Calls follow the shape of the dose curve; as a rule, active = well fitted curve in the direction sought with a large enough effect; inconclusive = small, poorly fitted or top-dose-only effect, or another doubt; inactive = no such curve, though single readings can be large; an effect the other way counts as inactive or inconclusive.
# Assays:
# [1] = Primary qHTS for inhibitors of nuclear receptor binding SET domain protein 2 (NSD2) in an RCH-ACV wild type WT cells (2C) (AID 1645877); also: nearly all actives have a fitted effect of over 70% in size; also: potency is read from the fitted curve at half-maximal effect
# [2] = biological target: Glutathione peroxidase 1 (Homo sapiens) (UniProt P07203); test: Primary qHTS Assay for Inhibitors of Recombinant Selenoprotein Glutathione Peroxidase 1 (GPX1) (AID 1845191); also: nearly all actives have a fitted effect of over 65% in size
# Chain of Glutathione peroxidase 1 (Homo sapiens) (P07203 whole entry, looked up): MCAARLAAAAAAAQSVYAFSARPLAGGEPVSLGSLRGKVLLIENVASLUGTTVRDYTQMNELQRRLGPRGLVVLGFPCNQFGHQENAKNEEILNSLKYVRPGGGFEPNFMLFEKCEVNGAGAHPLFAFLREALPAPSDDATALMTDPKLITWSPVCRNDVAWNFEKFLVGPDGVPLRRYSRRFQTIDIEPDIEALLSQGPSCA
# How it was run: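 Recombinant GPX1 (10 nM final) was preincubated with compound for 30 min at room temperature, then reacted with 1 mM GSH, 0.5 mM CHP, 0.5 mM NADPH and 100 nM glutathione reductase; NADPH fluorescence (340/450 nm) was read at 0 and 15 min.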
# [3] = biological target: Phospholipid hydroperoxide glutathione peroxidase GPX4 (Homo sapiens) (UniProt P36969); test: Primary qHTS Assay for Inhibitors of Recombinant Selenoprotein Glutathione Peroxidase 4 (GPX4) (AID 1845192); also: nearly all actives have a fitted effect of over 65% in size; as to activity change, negative = inhibition: series mostly up to about 50 µM
# Chain of Phospholipid hydroperoxide glutathione peroxidase GPX4 (Homo sapiens) (P36969 whole entry, looked up): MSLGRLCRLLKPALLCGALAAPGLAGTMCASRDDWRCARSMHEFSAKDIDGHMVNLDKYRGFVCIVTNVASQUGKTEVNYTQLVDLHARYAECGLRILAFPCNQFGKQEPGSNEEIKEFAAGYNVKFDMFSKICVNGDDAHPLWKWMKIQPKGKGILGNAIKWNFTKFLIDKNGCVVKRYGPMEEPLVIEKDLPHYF
# How it was run: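 GR-coupled readout: 100 nM GR, 1 mM GSH, 0.5 mM NADPH; NADPH fluorescence (ex 340/em 450 nm) read at t=0 and after 15 min RT. GPX4 200 nM, preincubated 30 min with compound; substrate 0.5 mM CHP.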
# [4] = biological target: Luciferin 4-monooxygenase (Photinus pyralis) (UniProt P08659); test: Primary firefly luciferase (FLuc) qHTS assay for identification of artifact compounds. (AID 1845220); also: nearly all actives have a fitted effect of over 60% in size; as to activity change, negative = inhibition: series mostly up to about 54 µM
# How it was run: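 Reaction readout was CCD-imaged luminescence, taken 5 min after adding 10 nM purified firefly enzyme to compound-treated wells holding 10 uM luciferin and ATP in pH 7.6 buffer.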
# [5] = Primary fluorescence-based thiol-reactive (MSTI) qHTS assay for identification of artifact compounds. (AID 1845221); also: nearly all actives have a fitted effect of over 65% in size; also: potency is read from the fitted curve at half-maximal effect;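 as to activity change, negative = thiol reactive: series mostly up to about 54 µM; thiol-reactive compounds lower the probe fluorescence signal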
# How it was run: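 In PBS pH 7.4 with 2% DMSO, each compound met 4 uM MSTI for one hour at ambient temperature, shielded from light, before fluorescence detection.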
# [6] = test system: Nanoluciferase (engineered Oplophorus gracilirostris luciferase); test: Primary Nanoluciferase (NLuc) qHTS assay for identification of artifact compounds. (AID 1845222);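 also: NLuc secreted into diluted conditioned medium of S16 cells; series mostly up to about 54 µM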
# How it was run: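 Concentration-response data were obtained by luminescence after 5 min with Nano-Glo substrate at 1:100. The enzyme was diluted S16 NLuc-expressing cell medium, preincubated with compound for 15 min at RT. Curves were fitted with a 4-parameter Hill model.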
# [7] = Primary redox qHTS assay for identification of artifact compounds. (AID 1845223); also: potency is read from the fitted curve at half-maximal effect
# How it was run: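 Amplex Red (25 uM) and HRP (250 mU/mL) in HBSS, with compounds for 15 min, then 250 uM DTT for 30 min, room temperature, dark. Fluorescence 525/598 nm read; normalized to DMSO and 10 uM DA3003; Hill fit.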
SMILES,"activity change, negative = cell killing [1]",Potency [2],Potency [3],"activity change, negative = inhibition [4]","activity change, negative = thiol reactive [5]","activity, negative = inhibition [6]",redox activity (% of DA3003) [7],Potency [1],Potency [4],Potency [5],Potency [6],Potency [7],"activity, negative = inhibition [2]","activity change, negative = inhibition [3]"
C[C@@H]1O[C@@H](O[C@H]2[C@@H](OC(=O)[C@]34CCC(C)(C)CC3C3=CCC5[C@@]6(C)C[C@H](O)[C@H](O[C@@H]7O[C@H](C(=O)O)[C@@H](O)[C@H](O)[C@H]7O)[C@@](C)(C(=O)O)C6CC[C@@]5(C)[C@]3(C)CC4)OC[C@H](O)[C@@H]2O)[C@H](O)[C@H](O)[C@H]1O[C@@H]1OC[C@@H](O)[C@H](O)[C@H]1O (stereo partly drawn),-16.7% [at 9.23 µM],inactive,inactive,-6.45% [at 11.6 µM],118% [at 11.5 µM],0.813% [at 11.6 µM],13% [at 11.5 µM],–,–,–,–,–,–,–
OC[C@H]1O[C@@H](O[C@H]2[C@H](OCCc3ccccc3)O[C@H](CO)[C@@H](O)[C@@H]2O)[C@H](O)[C@@H](O)[C@@H]1O,–,inactive,inactive,–,–,–,–,inactive,inactive,10300 nM (active),inactive,inactive,–,–
O=C1CC2(CCCC2)[C@H](O)C(=O)N1CCCCN1CCN(c2ncccn2)CC1,–,inactive,inactive,–,–,–,–,inactive,inactive,inactive,inactive,inactive,–,–
C[C@]12C=C[C@@]3(CCC4[C@](C)(CO)CCC[C@@]4(C)C3CC1)C2 (stereo partly drawn),–,inactive,inactive,–,–,–,–,inactive,inactive,inactive,inactive,inactive,–,–
CC1OC(OC2C(CO)OC(OCC3OC(OC(=O)C45CCC(C)(C)CC4C4=CCC6C7(C)CCC(OC8OC(CO)C(O)C(OC9OC(CO)C(O)C(O)C9O)C8O)C(C)(C)C7CCC6(C)C4(C)CC5)C(O)C(O)C3O)C(O)C2O)C(O)C(O)C1OC1OC(CO)C(O)C(O)C1O (stereo not drawn),-10.4% [at 9.23 µM],–,–,-3.46% [at 11.6 µM],208% [at 11.5 µM],1.03% [at 11.6 µM],10.1% [at 11.5 µM],–,–,–,–,–,-12.6% [at 9.52 µM],-8.53% [at 9.73 µM]
CCC(COC)n1nnc2c(Nc3ccc(OC)cc3C)nc(C)cc21 (stereo not drawn),–,inactive,inactive,–,–,–,–,inactive,inactive,inactive,inactive,inactive,–,–
CCC(CC)C(=O)Nc1sc2c(c1C#N)CCC(C(C)(C)CC)C2 (stereo not drawn),–,inactive,inactive,–,–,–,–,inactive,inactive,inactive,inactive,inactive,–,–
NC(=O)[C@H](O[C@@H]1O[C@H](CO)[C@@H](O)[C@H](O)[C@H]1O)c1ccccc1,–,inactive,inactive,–,–,–,–,inactive,inactive,16500 nM (active),inactive,inactive,–,–
COc1ccc(CCC(=O)c2c(O)cc(O)cc2O[C@@H]2O[C@H](CO)[C@@H](O)[C@H](O)[C@H]2O)cc1,–,inactive,inactive,–,–,–,–,8930 nM (active),inactive,10300 nM (active),inactive,inactive,–,–
Clc1cc2c(NC3CCCC3)nnc(-c3ccncc3)c2cc1Cl,–,inactive,inactive,–,–,–,–,inactive,inactive,inactive,inactive,inactive,–,–
CC1CC(C(O)C(C)(C)O)OC2CC3(C)C4(C)CCC5C(C)(C)C(=O)CCC5(C)C4CCC3(O)C12O (stereo not drawn),–,inactive,inactive,–,–,–,–,inactive,inactive,inactive,inactive,inactive,–,–
C=C(C)C(=O)O[C@H]1C[C@@](C)(O)C(=O)CC(O)/C(C)=C\[C@H]2OC(=O)C(=C)[C@H]12 (stereo partly drawn),–,inactive,inactive,–,–,–,–,1270 nM (active),inactive,2930 nM (active),inactive,inactive,–,–
CC(C)NCC(C(=O)N1CCN(c2ncnc3c2C(C)CC3O)CC1)c1ccc(Cl)cc1 (stereo not drawn),–,inactive,inactive,–,–,–,–,2300 nM (active),inactive,inactive,inactive,inactive,–,–
CC(=O)c1cc2c(cc1O)OC(C)(C)C=C2,–,inactive,inactive,–,–,–,–,inactive,inactive,inactive,inactive,inactive,–,–
C[C@@]1(O)[C@H](O)[C@@H](CO)O[C@H]1n1ccc(N)nc1=O,–,inactive,inactive,–,–,–,–,23000 nM (active),inactive,inactive,inactive,inactive,–,–
OCCc1ccc(O[C@@H]2O[C@H](CO)[C@@H](O)[C@H](O)[C@H]2O)cc1,–,inactive,inactive,–,–,–,–,inactive,inactive,inactive,inactive,inactive,–,–
Nc1nc2c(ncn2[C@@H]2O[C@H](CO)[C@@H](O)[C@H]2O)c(=O)[nH]1,–,inactive,inactive,–,–,–,–,inactive,inactive,inactive,inactive,inactive,–,–

SMILES,"activity change, negative = cell killing [1]",Potency [2],Potency [3],"activity change, negative = inhibition [4]","activity change, negative = thiol reactive [5]","activity, negative = inhibition [6]",redox activity (% of DA3003) [7],Potency [1],Potency [4],Potency [5],Potency [6],Potency [7],"activity, negative = inhibition [2]","activity change, negative = inhibition [3]"
CCC[C@@H]1O[C@@H]2C[C@H]3[C@@H]4CCC5=CC(=O)C=C[C@]5(C)[C@H]4[C@@H](O)C[C@]3(C)[C@]2(C(=O)CO)O1,–,inactive,inactive,–,–,–,–,5.8 nM (active),inactive,inactive,inactive,inactive,–,–
CC(C)c1cc(C(=O)N2CC[C@@H](NC(=O)C3CC3)C2)n[nH]1,–,inactive,inactive,–,–,–,–,inactive,inactive,inactive,inactive,inactive,–,–
COc1ccc(-c2cnc(-c3cccc4c3-c3ccccc3C4=O)o2)cc1,–,inactive,inactive,–,–,–,–,89.3 nM (active),inactive,inactive,inactive,inactive,–,–
CC[C@@H](O)C[C@@H]1C(C)=C[C@@H]2CCCC[C@@H]2[C@@]1(C)C(=O)O,–,inactive,inactive,–,–,–,–,inactive,inactive,inactive,inactive,inactive,–,–
CCc1cccc(CC)c1NC(=O)c1nn(C)c2c1CCc1cnc(Nc3ccc(C(=O)NC4CCN(C)CC4)cc3OC(F)(F)F)nc1-2,–,inactive,inactive,–,–,–,–,1780 nM (active),inactive,inactive,inactive,inactive,–,–
CC1(C)CCCC2(C)C(C(=O)O)=CCC12 (stereo not drawn),–,inactive,inactive,–,–,–,–,inactive,inactive,inactive,inactive,inactive,–,–
COc1cc2ncnc(N3CCC(Oc4cnc5ccccc5n4)C3)c2cc1OC (stereo not drawn),–,inactive,inactive,–,–,–,–,145 nM (active),inactive,inactive,inactive,inactive,–,–
[N-]=[N+]=N[C@]1(CO)O[C@@H](n2ccc(=O)[nH]c2=O)[C@@H](O)[C@@H]1O,–,inactive,inactive,–,–,–,–,inactive,inactive,inactive,inactive,inactive,–,–
CC(C)=CCC[C@](C)(O)[C@H]1CC[C@]2(C)[C@@H]1[C@H](O)CC1[C@@]3(C)CC[C@H](O)C(C)(C)C3[C@@H](O[C@@H]3O[C@H](CO)[C@@H](O)[C@H](O)[C@H]3O[C@@H]3OC[C@@H](O)[C@H](O)[C@H]3O)C[C@]12C (stereo partly drawn),–,inactive,inactive,–,–,–,–,inactive,inactive,inactive,inactive,inactive,–,–
CCC(C)C(=O)OC1CC(O)C23C4OCC5(C(O)CC2C1(C)C(O)O4)C3C(=O)CC1(C)C(c2ccoc2)CC2OC215 (stereo not drawn),–,inactive,inactive,–,–,–,–,126 nM (active),inactive,inactive,inactive,inactive,–,–
CCCN1CCC(c2cccc(S(C)(=O)=O)c2)CC1,–,inactive,inactive,–,–,–,–,inactive,inactive,inactive,inactive,inactive,–,–
CC(=O)OC1C(O)C2C(C)C3=CC(=O)OC3(O)CC2C2(C)CCCC(C)(CO)C12 (stereo not drawn),–,inactive,inactive,–,–,–,–,inactive,inactive,inactive,inactive,inactive,–,–
C=C[C@H]1[C@H](O[C@@H]2O[C@H](CO)[C@@H](O)[C@H](O)[C@H]2O)OC=C(C(=O)OC)[C@H]1CC(=O)O,–,inactive,inactive,–,–,–,–,inactive,inactive,inactive,inactive,inactive,–,–
CC(=O)NC1=NN(C(C)=O)C(C)(c2ccccc2)S1 (stereo not drawn),–,inactive,inactive,–,–,–,–,4090 nM (active),inactive,inactive,inactive,inactive,–,–
C[C@H](NC(c1cccc(C[P+](=O)O)c1)[C@H](C)O)c1ccc(Cl)c(Cl)c1 (stereo partly drawn),–,inactive,inactive,–,–,–,–,inactive,inactive,inactive,inactive,inactive,–,–
CC1(C)C2CC(OC3OC(COC4OCC(O)(CO)C4O)C(O)C(O)C3O)C1(C)CC2O (stereo not drawn),–,inactive,inactive,–,–,–,–,inactive,inactive,inactive,inactive,inactive,–,–
COC(=O)c1c(C)cc(OC(=O)c2c(C)cc(OC)cc2OC)cc1O[C@@H]1O[C@H](CO)[C@@H](O)[C@H](O)[C@H]1O,–,inactive,inactive,–,–,–,–,inactive,inactive,inactive,inactive,2920 nM (active),–,–
